# PubChem BioAssay
# Values joined by “and” are separate entries in the source; they are usually repeats but may differ in a detail not shown here. Identical values can stand only once. Results filed as inconclusive are left out. Active and inactive are the calls of the source. Unless noted, no rule for the calls is given here.
# What was measured:
# [1] = compounds altering circadian rhythm period length – cell-based, LOPAC library, luminescence reporter (AID 2774); details: circadian reporter cells, at 7 µM, actives lie on both sides;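 also: values are relative to mean of DMSO wells on each plate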
# [2] = test system: Hepatitis C virus NS3 helicase; assay: blockers of NS3h binding to ssDNA – biochemical, fluorescence polarization, LOPAC1280 library, primary screen (AID 687035; in the data active = inhibition above about 37%); details: Purified HCV NS3 helicase, Cy5-dT15 ssDNA binding fluorescence polarization; stronger effect = higher value; concentration not given here
# [3] = compounds altering Cy5-DNA-NS3h complex signal – biochemical, LOPAC1280, artefact control for HCV NS3 helicase inhibitor project (AID 687037); details: Cy5-DNA-NS3h complex fluorescence interference counterscreen
# [4] = test system: Aerobactin synthetase IucA (Klebsiella pneumoniae, hypervirulent); assay: biochemical IucA inhibition screen of LOPAC library by absorbance (AID 1346212); details: IucA enzyme assay, absorbance (OD) readout; stronger effect = lower value;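 tested at 8 µM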;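 also: 100% = no compound wells and 0% = no enzyme wells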
# [5] = viability loss with induced miR-34 in A549 – imaging, A549 dox-inducible miR-34, nuclei and caspase counts, primary screen (AID 1347080;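 active = compounds whose cell count with miR-34 switched on is under 0.7 times the count with it off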); details: A549 miR-34 inducible, Hoechst nuclei count, 48 h
# [6] = blockers of cellular phospholipid synthesis – cell-based, LOPAC library, screen 4, primary screen (AID 1347384); details: animal cells, phospholipid biosynthesis inhibition screen; at 10 µM
# [7] = galactose survival enhancers in mitochondrial complex I cybrids – cell-based, galactose medium, ATP luminescence, primary screen (AID 1645843;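 active = z-score of at least 1.8 in each of two replicates, scored against plate mean and spread of sample wells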;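 also: positive z means more ATP and so rescue of galactose-driven cybrid death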); details: complex I mutant cybrid cells, 72 h, stronger effect = higher value
# [8] = P. berghei load reduction in hepatocytes – cell-based, HepG2, luciferase luminescence, HepG2 viability, primary screen (AID 624349; in the data active = parasite load remaining mostly below about 12%, no sharp cut-off; inactive = mostly above about 10%;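 also: 100% = mean of DMSO negative control wells on the same plate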); details: P. berghei liver stage in HepG2, luciferase luminescence, concentration not given here; parasite load remaining: stronger effect = lower value; viability: measured here: HepG2 viability without parasites
# [9] = viability loss in pontine glioma line – cell-based, SU-DIPG-XIII, MIPE4.0, CellTiter-Glo, qHTS, dose response (AID 1347061; cut-off not given, nearly all actives have AC50 up to about 37 µM;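 also: cells exposed to compound for 48 hours before readout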); details: CellTiter-Glo ATP luminescence
# [10] = viability loss in pontine glioma line – cell-based, JHH-DIPG-1, MIPE4.0, CellTiter-Glo, qHTS, dose response (AID 1347062; cut-off not given, nearly all actives have AC50 up to about 27 µM;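 also: cells exposed to compound for two days before readout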); details: JHH-DIPG-1 viability, CellTiter-Glo ATP luminescence
# [11] = viability loss in pontine glioma line – cell-based, SU-DIPG-IV, MIPE4.0, CellTiter-Glo, qHTS, dose response (AID 1347063; cut-off not given, nearly all actives have AC50 up to about 30 µM;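 also: compound exposure lasted 48 hours before the viability readout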); details: CellTiter-Glo ATP luminescence
# [12] = viability loss in pontine glioma line – cell-based, SU-DIPG-XIII, MIPE5.0, CellTiter-Glo, qHTS, dose response (AID 1347064; cut-off not given, nearly all actives have AC50 up to about 23 µM;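 also: cells exposed to compound for 48 hours before the viability read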); details: CellTiter-Glo ATP luminescence
# [13] = growth inhibition of DIPG cells – cell-based, MIPE4.0 library, CellTiter-Glo luminescence, qHTS (AID 1347066; cut-off not given, nearly all actives have AC50 up to about 30 µM;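 also: cells exposed to compound for 48 hours before readout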); details: SU-DIPG-VI viability, CellTiter-Glo ATP luminescence
# [14] = JHH-DIPG-1 glioma cell viability, MIPE5.0 library, CellTiter-Glo luminescence, qHTS (AID 1347067; cut-off not given, nearly all actives have AC50 up to about 26 µM;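 also: cells exposed to compound for 48 hours before readout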); details: JHH-DIPG-1 glioma viability, CellTiter-Glo ATP luminescence
# [15] = chitosan synthesis blockers in C. neoformans – flow cytometry, Cibacron Brilliant Red staining (AID 1347148); details: Cryptococcus neoformans chitosan, stronger effect = lower value; at 10 µM unless noted;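 also: compound exposure lasted three days at 37 degrees C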
# [16] = compounds altering viability of human ES cells (AID 493140); details: human embryonic stem cell survival screen; stronger effect = higher value;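 also: cells exposed to compounds for four days before counting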
# [17] = viability loss in pontine glioma line – cell-based, SU-DIPG-XVII, MIPE5.0, CellTiter-Glo, qHTS, dose response (AID 1347060; cut-off not given, nearly all actives have AC50 up to about 26 µM;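 also: cells exposed to compound for 48 hours before viability readout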); details: CellTiter-Glo ATP luminescence
# [18] = viability loss in pontine glioma line – cell-based, SU-DIPG-XXV, MIPE5.0, CellTiter-Glo, qHTS, dose response (AID 1347065; cut-off not given, nearly all actives have AC50 up to about 26 µM;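 also: cells exposed to compound for 48 hours before ATP readout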); details: CellTiter-Glo ATP luminescence
# [19] = measured here: relative caspase fold change +Dox/-Dox
# [20] = measured here: total cells with miR-34 induction, stronger effect = lower value
# [21] = measured here: total cells without miR-34 induction
smiles,measurement,setting,value
CN1CCc2cccc(Cl)c2CC1,period change,[1],0.06 h (inactive)
same,inhibition,[2],-4% (inactive)
same,fluorescence ratio (interference),[3],1 (inactive)
same,remaining activity,[4],114% (inactive)
same,fold change,[5]; stronger effect = lower value,1.03 (inactive)
same,fold change,[5]; [19],1.41
same,cell count,[5]; [20],9920
same,cell count,[5]; [21],9620
same,outcome,[6],inactive
same,z-score,[7],0.41 (inactive)
COc1ccc2c(c[n+](C)c3c4cc5c(cc4ccc23)OCO5)c1OC,period change,[1],0.045 h (inactive)
same,parasite load remaining,[8],41.8% (inactive)
same,viability,[8],157%
same,inhibition,[2],-3% (inactive)
same,fluorescence ratio (interference),[3],0.9 (inactive)
same,remaining activity,[4],110% (inactive)
same,AC50,[9],26.4 µM (active)
same,AC50,[10],4.18 µM (active)
same,AC50,[11],5.26 µM (active)
same,AC50,[12],4.17 µM (active)
same,AC50,[13],8.33 µM (active)
same,AC50,[14],5.9 µM (active)
same,fold change,[5]; stronger effect = lower value,1.19 (inactive) and 0.771 (inactive)
same,fold change,[5]; [19],0.571 and 1.14
same,cell count,[5]; [20],525 and 1050
same,cell count,[5]; [21],442 and 1360
same,fold fluorescence,[15],7.04 [at 143.5 µM] (inactive)
same,outcome,[6],inactive
same,z-score,[7],-1.52 (inactive)
NCCCP(=O)(O)O,period change,[1],0.005 h (inactive)
same,inhibition,[2],-1% (inactive)
same,fluorescence ratio (interference),[3],1 (inactive)
same,remaining activity,[4],111% (inactive)
same,fold change,[5]; stronger effect = lower value,0.943 (inactive)
same,fold change,[5]; [19],2.14
same,cell count,[5]; [20],9360
same,cell count,[5]; [21],9930
same,outcome,[6],inactive
same,z-score,[7],0.285 (inactive)
O=C(O)[C@@H]1CCN1,period change,[1],0.09 h (inactive)
same,inhibition,[2],-5% (inactive)
same,fluorescence ratio (interference),[3],0.9 (inactive)
same,remaining activity,[4],122% (inactive)
same,fold change,[5]; stronger effect = lower value,1.03 (inactive)
same,fold change,[5]; [19],1.27
same,cell count,[5]; [20],10700
same,cell count,[5]; [21],10400
same,outcome,[6],inactive
same,z-score,[7],0.2 (inactive)
Cc1c(C(=O)c2cccc3ccccc23)c2cccc3c2n1[C@H](CN1CCOCC1)CO3,period change,[1],-0.065 h (inactive)
same,survival,[16],106 (inactive)
same,inhibition,[2],-8% (inactive)
same,fluorescence ratio (interference),[3],1 (inactive)
same,remaining activity,[4],99.8% (inactive)
same,AC50,[11],9.35 µM (active)
same,fold change,[5]; stronger effect = lower value,0.941 (inactive) and 0.94 (inactive)
same,fold change,[5]; [19],1.39 and 1.17
same,cell count,[5]; [20],5730 and 5540
same,cell count,[5]; [21],6090 and 5900
C[N+](C)(C)CCOC(=O)CBr,period change,[1],0.015 h (inactive)
same,inhibition,[2],-2% (inactive)
same,fluorescence ratio (interference),[3],1 (inactive)
same,remaining activity,[4],126% (inactive)
same,fold change,[5]; stronger effect = lower value,1.01 (inactive)
same,fold change,[5]; [19],2.27
same,cell count,[5]; [20],10100
same,cell count,[5]; [21],10100
same,outcome,[6],inactive
same,z-score,[7],0.69 (inactive)
CCCN(CCC)[C@@H]1CCc2cccc(O)c2C1,period change,[1],-0.075 h (inactive)
same,inhibition,[2],-5% (inactive)
same,fluorescence ratio (interference),[3],1 (inactive)
same,remaining activity,[4],102% (inactive)
same,fold change,[5]; stronger effect = lower value,1.11 (inactive)
same,fold change,[5]; [19],1.06
same,cell count,[5]; [20],10200
same,cell count,[5]; [21],9240
same,outcome,[6],inactive
same,z-score,[7],-0.38 (inactive)
COC[C@H]1OC(=O)c2coc3c2[C@@]1(C)C1=C(C3=O)C2CCC(=O)[C@@]2(C)C[C@H]1OC(C)=O (stereo partly specified),period change,[1],-0.52 h (inactive)
same,survival,[16],37.8 (inactive)
same,inhibition,[2],-1% (inactive)
same,fluorescence ratio (interference),[3],1 (inactive)
same,remaining activity,[4],109% (inactive)
same,AC50,[17],5.25 µM (active)
same,AC50,[9],23.5 µM (active)
same,AC50,[11],3.72 µM (active)
same,AC50,[18],2.63 µM (active)
same,AC50,[13],18.7 µM (active)
same,AC50,[14],4.17 µM (active)
same,fold change,[5]; stronger effect = lower value,1.01 (inactive)
same,fold change,[5]; [19],1.88
same,cell count,[5]; [20],3350
same,cell count,[5]; [21],3320
same,outcome,[6],inactive
same,z-score,[7],0.165 (inactive)
NC(N)=Nc1ccc2[nH]c3c(c2c1)C[C@@]1(O)[C@H]2Cc4ccc(O)c5c4[C@@]1(CCN2CC1CC1)[C@H]3O5,period change,[1],-0.11 h (inactive)
same,inhibition,[2],-6% (inactive)
same,fluorescence ratio (interference),[3],0.9 (inactive)
same,remaining activity,[4],86.3% (inactive)
same,fold change,[5]; stronger effect = lower value,1.08 (inactive)
same,fold change,[5]; [19],0.809
same,cell count,[5]; [20],9750
same,cell count,[5]; [21],9000
same,outcome,[6],inactive
same,z-score,[7],-0.92 (inactive)
NC(=O)c1ccc(OCC(O)CN2CC=C(c3ccc(F)cc3)CC2)cc1 (stereo unspecified),period change,[1],0.145 h (inactive)
same,inhibition,[2],-1% (inactive)
same,fluorescence ratio (interference),[3],0.9 (inactive)
same,remaining activity,[4],103% (inactive)
same,fold change,[5]; stronger effect = lower value,1.01 (inactive)
same,fold change,[5]; [19],1.9
same,cell count,[5]; [20],9620
same,cell count,[5]; [21],9570
same,outcome,[6],inactive
same,z-score,[7],-0.85 (inactive)
NCC(O)c1cc(O)c(O)cc1F (stereo unspecified),period change,[1],-0.105 h (inactive)
same,inhibition,[2],1% (inactive)
same,fluorescence ratio (interference),[3],0.9 (inactive)
same,remaining activity,[4],110% (inactive)
same,fold change,[5]; stronger effect = lower value,1.02 (inactive)
same,fold change,[5]; [19],1.46
same,cell count,[5]; [20],10300
same,cell count,[5]; [21],10200
same,outcome,[6],inactive
same,z-score,[7],-1.47 (inactive)
CC(=O)[C@H]1CCC2C3CC[C@H]4C[C@H](O)CC[C@]4(C)C3CC[C@@]21C (stereo partly specified),period change,[1],-0.055 h (inactive)
same,inhibition,[2],0% (inactive)
same,fluorescence ratio (interference),[3],1 (inactive)
same,remaining activity,[4],95.7% (inactive)
same,fold change,[5]; stronger effect = lower value,1.03 (inactive)
same,fold change,[5]; [19],0.981
same,cell count,[5]; [20],10100
same,cell count,[5]; [21],9760
same,outcome,[6],inactive
same,z-score,[7],-0.6 (inactive)
CCCN1CCc2cc(O)cc3c2[C@H]1Cc1ccc(O)c(O)c1-3,period change,[1],0.415 h (inactive)
same,inhibition,[2],1% (inactive)
same,fluorescence ratio (interference),[3],1 (inactive)
same,remaining activity,[4],99.8% (inactive)
same,fold change,[5]; stronger effect = lower value,0.922 (inactive)
same,fold change,[5]; [19],1.32
same,cell count,[5]; [20],9400
same,cell count,[5]; [21],10200
same,outcome,[6],inactive
same,z-score,[7],-0.965 (inactive)
